Data as given in PubChem BioAssay AID720597 (Broad Institute, 2013).
Entries with a potency or affinity are not part of this list. The source made the active and inactive calls.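 How the source made its calls: active means fitted half-maximal dose no more than twice the top valid tested dose, for compounds that lower signal; inconclusive means fit invalid, or curve flat with activity between -70 and -30; inactive means potency past limit, curve flat within ±30, or signal increasing.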

Target: NAD-dependent protein deacylase sirtuin-5, mitochondrial (Homo sapiens) (UniProt Q9NXA8)
Test: SIRT5 deacylase inhibitors, dose response, biochemical, fluorescence imaging, cherry-pick, set 6 (AID 720597);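 further: lower AMC signal can also come from blocking the trypsin step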
Settings: Purified SirT5, succinyl-peptide-AMC/trypsin fluorescence; series mostly up to 15 µM

Sequence of NAD-dependent protein deacylase sirtuin-5, mitochondrial (Homo sapiens) (Q9NXA8 whole entry, looked up): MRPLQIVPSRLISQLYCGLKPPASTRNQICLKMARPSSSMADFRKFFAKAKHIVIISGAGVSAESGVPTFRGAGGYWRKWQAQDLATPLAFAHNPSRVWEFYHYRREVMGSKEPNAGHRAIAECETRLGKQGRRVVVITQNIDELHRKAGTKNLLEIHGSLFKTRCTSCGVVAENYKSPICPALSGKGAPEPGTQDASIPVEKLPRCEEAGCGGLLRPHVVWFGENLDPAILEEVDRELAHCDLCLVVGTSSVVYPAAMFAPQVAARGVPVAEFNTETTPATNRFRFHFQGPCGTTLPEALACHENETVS

outcome, inactive:
C[C@H](O)C#Cc1ccc2c(c1)O[C@H](CN(C)Cc1ccc(-c3ccccc3)cc1)[C@@H](C)CN([C@H](C)CO)S2(=O)=O, O=C(CN1CCOCC1)NCC[C@H]1CC[C@@H](NS(=O)(=O)c2ccc(Cl)cc2)[C@@H](CO)O1, Cc1noc(C)c1NC(=O)N(C)C[C@H]1OCCCC[C@@H](C)Oc2ccc(NS(=O)(=O)c3c(C)noc3C)cc2C(=O)N([C@H](C)CO)C[C@@H]1C, C[C@H](CO)N1C[C@H](C)[C@H](CN(C)Cc2ccncc2)Oc2ccc(NC(=O)CCN3CCOCC3)cc2C1=O, CN1c2ccc(-c3ccc(F)cc3)cc2[C@@H]2[C@@H](CCN2C(=O)c2ccncc2)[C@@H]1CO, CN(C)C(=O)c1cccc(-c2ccc([C@@H]3[C@@H](CO)N4CCCCN(S(C)(=O)=O)C[C@@H]34)cc2)c1, C[C@H]1CN([C@@H](C)CO)C(=O)c2cc(NC(=O)Cc3ccccc3)ccc2O[C@@H]1CN(C)Cc1ccc(Oc2ccccc2)cc1, COc1ccc(S(=O)(=O)N(C)C[C@H]2OCCCC[C@H](C)Oc3ccc(NS(=O)(=O)c4ccc(Cl)cc4)cc3C(=O)N([C@H](C)CO)C[C@H]2C)cc1, C[C@@H]1CN([C@H](C)CO)S(=O)(=O)c2ccc(C#Cc3ccccn3)cc2O[C@@H]1CN(C)Cc1cccc(F)c1, COc1ccc(NC(=O)N(C)C[C@H]2Oc3cc(C#CCC(C)C)ccc3S(=O)(=O)N([C@H](C)CO)C[C@@H]2C)cc1, O=S(=O)(N[C@@H]1CC[C@@H](CCn2cc(Cc3ccccc3)nn2)O[C@H]1CO)c1ccccc1F, Cc1noc(C)c1NC(=O)N(C)C[C@@H]1OCCCC[C@H](C)Oc2ccc(NC(=O)Nc3ccc(F)cc3)cc2C(=O)N([C@@H](C)CO)C[C@@H]1C, CCCC(=O)Nc1ccc2c(c1)OC[C@H](C)N(Cc1ccccc1)C[C@H](C)[C@H](OC)CN(C)C2=O, C[C@@H]1CN([C@@H](C)CO)S(=O)(=O)c2ccc(/C=C/c3ccccc3)cc2O[C@@H]1CN(C)C(=O)NC1CCCCC1, COc1cccc(-c2ccc3c(c2)[C@@H]2[C@@H](CCN2C(=O)c2ccccc2F)[C@H](CO)N3C)c1, C[C@H](CO)N1C[C@H](C)[C@@H](CN(C)Cc2ccc(Cl)c(Cl)c2)OCCCC[C@H](C)Oc2ccc(NS(=O)(=O)c3cccs3)cc2C1=O, COc1ccc(S(=O)(=O)N(C)C[C@@H]2OCCCC[C@H](C)Oc3ccc(NS(=O)(=O)c4ccc(Cl)cc4)cc3C(=O)N([C@@H](C)CO)C[C@H]2C)cc1, C[C@@H]1CN([C@@H](C)CO)S(=O)(=O)c2ccc(C#CC(C)(C)O)cc2O[C@H]1CN(C)Cc1ccc(F)cc1, CC(=O)N(C)C[C@H]1Oc2ncc(C#CCC3CCCC3)cc2C(=O)N([C@@H](C)CO)C[C@H]1C, CC(C)C#Cc1ccc2c(c1)O[C@@H](CN(C)Cc1ccccn1)[C@H](C)CN([C@H](C)CO)S2(=O)=O, C[C@H]1CN([C@@H](C)CO)S(=O)(=O)c2ccc(C3=CCCCC3)cc2O[C@H]1CN(C)S(=O)(=O)c1ccc(F)cc1, C[C@H]1CN([C@@H](C)CO)C(=O)c2ccccc2-c2ccccc2CO[C@@H]1CN(C)C(=O)Nc1ccccc1C(F)(F)F, COc1ccccc1-c1ccc2c(c1)O[C@H](CN(C)S(=O)(=O)c1ccc(F)cc1)[C@H](C)CN([C@H](C)CO)S2(=O)=O, CO[C@@H](CN(C)Cc1ccc2c(c1)OCO2)[C@@H](C)CN(C(=O)Nc1ccc(F)cc1)[C@H](C)CO, Cc1ccc(S(=O)(=O)N(C)C[C@H]2Oc3ccc(NC(=O)Cn4cnnn4)cc3CC(=O)N([C@@H](C)CO)C[C@H]2C)cc1, COc1ccc(S(=O)(=O)N(C)C[C@H]2OCCCC[C@H](C)Oc3ccc(NS(=O)(=O)c4ccc(C)cc4)cc3C(=O)N([C@@H](C)CO)C[C@H]2C)cc1, CN(C)Cc1cn(CC[C@H]2CC[C@@H](NC(=O)Nc3ccccc3F)[C@@H](CO)O2)nn1, C[C@H](CO)N1C[C@H](C)[C@@H](CN(C)S(=O)(=O)c2cccc(F)c2)Oc2ncc(C#CC3CCCCC3)cc2C1=O, COc1ccc(C#Cc2ccc([C@@H]3[C@@H](CO)N4C(=O)CN(C(=O)c5cccnc5)C[C@H]34)cc2)cc1
